Nrf2 block: Nrf2 qHTS screen for inhibitors | A549 ARE-Fluc reporter, luciferase luminescence, 18-24 h | Potency, µM (doses to about 46 µM), inactives show top-dose activity change, negative = inhibition, usual class: inhibitors | hit rate 2.1% among 360,000 | AID 504444, 2011; further: potency means the concentration at half of the fitted maximal effect; on the % scale 0 is the no-effect control and ±100 the full control effect; nearly all actives have a fitted effect of over 60% in size
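Nrf2 function is reported as luminescence of an ARE-controlled luciferase in A549 cells. Compounds were tested at several concentrations, and a CellTiter-Fluor read on the same wells flagged cytotoxicity.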
A549 tox: Nrf2 qHTS screen for inhibitors: counterscreen for cytotoxicity | hit rate 0.16% among 390,000 | AID 504648, 2011 | A549 ARE-Fluc cells, CellTiter-Fluor viability, 18-24 h | Potency, µM (series often up to 46 µM), without a hit: at the highest dose activity change, negative = cytotoxicity, most hits filed as inhibitors; further: potency means the concentration at half of the fitted maximal effect; on the % scale 0 is the no-effect control and ±100 the full control effect
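A549 ARE_Fluc cells in 5% FBS OPTI-MEM were exposed to compounds in concentration-response for 18-24 h at 37 deg C. Viability was read by CellTiter-Fluor fluorescence (Ex 405/Em 525) after 30 min, before the luciferase read.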
Nrf2 ARE act: qHTS of Nrf2 Activators | AREc32 ARE-luciferase reporter (MCF7-derived line), luminescence, 24 h | AID 624171, 2012 | Potency, µM (series often up to 46.1 µM), inactives show at the top dose activation, most hits filed as activators | hit rate 0.31% among 410,000; further: potency means the concentration at half of the fitted maximal effect; % of control where 0% means no effect; nearly all actives have a fitted effect of over 65% in size
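ARE-driven firefly luciferase activity in AREc32 cells measured after a 24 hr compound exposure at 37 deg C, using Steady-Glo reagent and a 30 min room-temperature hold.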
TCR activator: Activators of T cell receptors: qHTS campaign; primary human leukocytes, anti-CD3, IL-2 HTRF, 48 h; Potency, µM (highest dose often 9.22 µM), inactives show at the top dose activation of IL-2 secretion, usual class: activators; 330,000 tested, under 10 active; further: % of control where 0% means no effect
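1) Mix primary human leukocytes, a-CD3 beads and compound. 2) Incubate 48 hr. 3) Add HTRF IL-2 reagents (a-IL-2-K, a-IL-2-d2).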
ClpP mod: qHTS Assay for Activators of ClpP. purified B. subtilis ClpP, FRET peptide cleavage, 20 min. hit rate 1.9% among 340,000. ATP-dependent Clp protease proteolytic subunit (Bacillus subtilis (strain 168)), P80244. Potency, µM (titrated, usually from 57.5 µM), for inactives: top-dose activity change, negative = active; active means well fitted falling curve with a large enough effect; inconclusive means small, poorly fitted or top-dose-only effect; inactive means no such curve, though single readings can be large or run the other way; further: potency means the concentration at half of the fitted maximal effect; the source files actives as falling curves though it sought activators and does not explain the sign; nearly all actives have a fitted effect of over 65% in size
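ClpP 10 microg/mL final, pH 8 Tris/KCl buffer with BSA, glycerol, Tween-20; compound pinned in; FRET-FV substrate; RT 20 min; Ex320/Em430; ΔFRET vs ADEP 5.8 microM, DMSO, no enzyme.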
miR-21 act: qHTS Assay for Modulators of miRNAs and/orActivators of miR-21; HeLa miR-21 FLuc reporter, luciferase, 48 h; Potency, µM (doses to about 38.3 µM), without a hit: at the top dose activity change, positive = activation, actives largely listed as activators; 340,000 tested, under 10 active; AID 2288, 2010;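 further: % of control where 0% means no effect; miR-21 action dims this reporter so a rising signal means less miR-21 action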
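HeLa cells stably expressing CMV-driven firefly luciferase with a downstream miR-21 binding sequence, endogenously expressing miR-21, were treated with titrations (up to about 40uM final) for 48 hours at 37 degree Celsius. Luciferase luminescence was read after lysis.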
Starred values were filed as active, the others as inactive; ? = inconclusive; · = no result given; [ ] = dose if it differs, or a comment. A selection: hits, their analogues and other compounds. The true share with any hit is near 3.7%. Unless noted, the call rests on the fitted dose curve; in most records, active means well fitted curve in the direction sought with a large enough effect; inconclusive means small, poorly fitted or top-dose-only effect, or another doubt; inactive means no such curve, though single readings can be large; an effect the other way counts as inactive or inconclusive.

SMILES	Nrf2 block	A549 tox	Nrf2 ARE act	TCR activator	ClpP mod	miR-21 act
CC(C)Cn1c(SC(C)C(=O)Nc2ccc3c(c2)OCCO3)nc2ccccc2c1=O (configuration not stated)	-21%	-1%	0%	2%	-2%	-9%
N#C/C(=N\Nc1ccc(Cl)cc1)C(=O)c1ccccc1	15µM*	16µM*	11%	5%	-1%	23%
Cc1ccccc1NC(=O)Cc1c(O)c2ccccc2[nH]c1=O	1%	0%	-1%	6%	16µM*	-33%
O=C(NCc1cccnc1)c1ccc2c(c1)C(=O)N(Cc1ccccc1)C2=O	3%	-3%	0%	-38%	-3%	1%
COc1ccc(C2CC(c3cccs3)=NN2C(=O)CSc2nc3ccccc3s2)cc1 (configuration not stated)	-15%	5%	-1%	-12%[46.1 µM]	?	-1%
CC(C)(C(=O)N1CCC1(C)C(=O)NS(=O)(=O)c1ccc(C#N)cc1)c1ccccc1 (configuration not stated)	·	·	1%	·	-4%	·
O=C(COc1ccccc1C(=O)Nc1ccccc1)Nc1cccc([N+](=O)[O-])c1	·	·	·	·	-4%	·
Cc1ccc(OCC(=O)N/N=C/C=C/c2ccco2)c(Br)c1	-5%	0%	26%	1%	-1%	0%
CCN(CC(=O)NCc1ccc(Cl)cc1)C(=O)c1cc(S(=O)(=O)N2CCOCC2)ccc1C	?	-12%	0%	5%	14µM*	·
COc1ccc(C(=O)NCC(=O)OC(C(=O)Nc2cc(C(F)(F)F)ccc2Cl)c2ccccc2)cc1OC (configuration not stated)	-16%	-3%	·	·	·	·
C=C(/C=C/c1ccc(N(C)C)cc1)c1nc2ccccc2s1	·	·	·	·	0%	·
Cc1cc(C)cc(NS(=O)(=O)c2ccc3[nH]cc(C(=O)N4CCCC4)c(=O)c3c2)c1	4%	-4%	0%	·	-29%	0%
Cc1cc(C)c(NC(=O)CCn2c(=O)c3cccn3c3cccnc32)c(C)c1	4%	12%	1%	·	-7%	0%
Nc1c(Cl)ncnc1NCCO	5%	-1%	0%	-2%	-1%	0%
O=C(c1ccco1)c1cn(CCOc2ccc(F)cc2)c2ccccc12	23µM*	-27%	4%	·	?	2%
CSc1ccc(CCNc2ncnc3onc(C)c23)cc1	7.3µM*	4%	2%	·	1%	-3%
CCCCNc1c(CC(C)C)nc2nc(C)cc(C)n12	·	·	6%	·	-6%	·
COc1ccc(-c2cc(-c3ccccc3)nc(-c3ccc4c(c3)NC(=O)CO4)c2)cc1	?	3%	0%	2%	25µM*	-1%
COc1ccccc1NC(=O)c1ccc(NC(=O)c2cc3c(s2)CCC3)cc1	23µM*	0%	2%	0%[46.1 µM]	?	0%
COc1ccc(NC(=O)c2ccc3c(c2)c(C)c(C)n3Cc2ccc(F)cc2)c(OC)c1	?	11%	1%	·	22µM*	-10%
C=CCn1c(SCC(=O)Nc2ccc(-c3nc4ccc(C)cc4s3)cc2)nnc1-c1ccncc1	?	5%	2%	2%[46.1 µM]	3.5µM*	-61%
Cc1cc(O)c(C(=O)/C=C/c2cccc([N+](=O)[O-])c2)c(=O)o1	5%	2%	22µM*	-3%	·	-5%
COc1ccc2oc(=O)c(-c3nnc(N)s3)cc2c1	?	-1%	4%	3%	·	-33%
CN(C)S(=O)(=O)c1ccc(NC(=O)N2CCN(c3cccc(C(F)(F)F)c3)CC2)cc1	23µM*	?	0%	-6%	-4%	22%
COc1cccc(NC(=O)c2cc(CN3C(=O)c4ccccc4C3=O)ccc2OC)c1	0%	-5%	2%	-3%[46.1 µM]	10µM*	-3%
SMILES	Nrf2 block	A549 tox	Nrf2 ARE act	TCR activator	ClpP mod	miR-21 act
COc1c(O)c(=O)n2c3ccccc3c3ccnc1c32	8%	0%	15%	-5%	0%	·
Cc1nc(NCC(=O)c2c[nH]c3ccccc23)sc1C	·	·	·	·	-16%	·
O=C(/C=C/c1ccccc1)NC(NC(=S)Nc1ccc(Cl)cc1Cl)C(Cl)(Cl)Cl (configuration not stated)	21µM*	?	5%	-2%[46.1 µM]	1%	?
CN(Cc1ccccc1F)C(=O)c1ccc(NC(=O)CC2SC(N3CCCCC3)=NC2=O)cc1 (configuration not stated)	15%	7%	2%	2%	3%	·
Cc1cc(NCCCO)n2c(nc3ccccc32)c1C#N	28%	1%	0%	-1%	·	-8%
CC1=C(C(=O)NCc2ccccc2Cl)C2(CCCCCC2)OC1=O	-13%	14%	1%	·	1%	8%
COc1ccc(CNC(=O)C2CCCN(S(=O)(=O)c3ccc4c(c3)CCCN4C(C)=O)C2)cc1 (configuration not stated)	21µM*	0%	0%	2%	-1%	21%
O=C(/C=C/c1ccc(OC(F)F)cc1)Nc1cccc(S(=O)(=O)NC2=NCCCCC2)c1	18µM*	?	-1%	10%	-1%	21%
CCOC(=O)CCSc1nc(C)c2cc(OC)ccc2n1	16%	-6%	1%	11%[46.1 µM]	25µM*	-74%
COC(=O)c1ccc(C(=O)NC2CCSc3ccccc32)cc1 (configuration not stated)	11%	5%	0%	0%	0%	-18%
c1coc(-c2ccnc3nc(-n4cccc4)nn23)c1	8%	-1%	7.9µM*	9%	·	0%
CCN(CC(=O)Nc1ccc2c(c1)OCCO2)CC(=O)Nc1ccc(C)c([N+](=O)[O-])c1	4%	-11%	2%	4%[46.1 µM]	·	·
C=CCSc1nnc(-c2cccc3ccccc23)o1	-13%	3%	4%	-2%	·	·
O=[N+]([O-])c1cccc(S(=O)(=O)Nc2ccc(Cc3ccncc3)cc2)c1	16µM*	2%	0%	17%	-1%	10%
O=C(CC1SC(N2CCCC2)=NC1=O)Nc1ccc(C(=O)Nc2ncccc2O)cc1 (configuration not stated)	14%	-1%	16µM*	4%	1%	·
CCC[C@@H]1CCCC/C=C\CCCC(=O)OCCN1C(=O)OC(C)(C)C	-29%	-2%	1%	6%	2%	·
O=c1c2ccccc2cnn1-c1nc2ccccc2[nH]1	?	-1%	-3%	0%	?	?
CC(=O)Nc1ccc(NC(=O)CSc2nnc(N)n2-c2ccccc2)cc1	20%	7%	1%	2%	·	·
CC(C)NC(=O)c1ccc(-n2c(-c3ccccc3)cc3c2CCCC3)cc1	-2%	13%	?	·	?	16%

From PubChem BioAssay
